PfHsp90 set2 – reduces growth (ATP signal) of yeast expressing P. falciparum Hsp90 | S. cerevisiae expressing PfHsp90, BacTiter-Glo ATP, 48 h; yeast lacking PDR1 and PDR3 efflux regulators | inhibition, % at 9.4 µM | 0.32% of 310,000 active | AID 504621;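 active = every replicate shows inhibition above about 80%, whatever the replicate mean, limit read from the data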;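 note: 0% = DMSO neutral controls and 100% = 20 µM radicicol positive controls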
NALP3 yeast inh – inhibitors of NALP3 inflammasome in yeast | Yeast reconstituted NLRP3/ASC/caspase-1, beta-gal luminescence, 24 h | inhibition, % at 10 µM | 0.39% of 330,000 active;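 active = inhibition of 50% or more; inactive = inhibition below 50%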;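 note: plate controls were induced DMSO wells for no effect and uninduced yeast grown without galactose for full effect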
TIM10 inh – TIM10 yeast growth inhibition. S. cerevisiae TIM10 strain growth, BacTiter-Glo luminescence, 24 h. 1.4% of 330,000 active. inhibition, % at 10 µM. AID 463195;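 active = inhibition of 40% or more at the single tested concentration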;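 note: wild-type TIM10 isogenic control strain grown at permissive 25 °C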
tim23-1 inh – tim23-1 yeast growth inhibition; S. cerevisiae tim23-1 growth, BacTiter-Glo luminescence, 24 h; inhibition, % at 20 µM; AID 463212; 1.3% of 330,000 active;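 active = growth inhibition of the mutant yeast at or above 50%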;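 note: temperature-sensitive mutant grown at 25 °C; plate controls were DMSO-treated mutant yeast for no effect and medium wells lacking yeast for full effect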
tim10-1 inh – tim10-1 yeast growth inhibition | inhibition, % at 20 µM | S. cerevisiae tim10-1 ts strain growth, BacTiter-Glo, 24 h | 2.2% of 330,000 active | AID 463190;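 active = inhibition of at least 40%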;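 note: mutant grown at 25 °C; 0% = DMSO wells with yeast and 100% = wells holding no yeast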
tim10-1 conf – tim10-1 yeast growth inhibition, confirmed; shares compounds with tim10-1 inh; S. cerevisiae tim10-1 ts strain growth, BacTiter-Glo, 24 h; inhibition, % at 20 µM; 56% of 7,400 active; AID 463213;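 active = inhibition of yeast growth at or above a set limit in either of two repeat tests at 20 µM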;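 note: tim10-1 mutant grown at permissive 25 °C to find synthetic lethal compounds; 0% = DMSO yeast wells and 100% = medium wells without yeast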
tim10 confirm – TIM10 yeast growth inhibition, confirmed; shares compounds with TIM10 inh; S. cerevisiae tim10 strain growth, BacTiter-Glo luminescence, 24 h; inhibition, % at 10 µM; 63% of 4,600 active;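 active = inhibition of yeast growth at or above a set limit in either of two replicates at 10 µM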;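 note: this counterscreen used the strain with wild-type TIM10; 0% = yeast with DMSO and 100% = medium wells lacking yeast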
tim23-1 conf – tim23-1 yeast growth inhibition, confirmed; shares compounds with tim23-1 inh; S. cerevisiae tim23-1 growth, BacTiter-Glo luminescence, 24 h; inhibition, % at 20 µM; 83% of 4,400 active;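 active = inhibition above about 39% in either of two replicate wells at 20 µM, limit read from the data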;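 note: temperature-sensitive tim23-1 mutant grown at 25 °C; 0% = DMSO wells with yeast and 100% = medium wells without yeast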
The depositor's hits bear a star; . = not tested or not shown. Only some compounds are listed: those with a hit (about 3.7% of all), similar ones and a draw of the others.

SMILES	PfHsp90 set2	NALP3 yeast inh	TIM10 inh	tim23-1 inh	tim10-1 inh	tim10-1 conf	tim10 confirm	tim23-1 conf
CCN1C(=O)c2cccc3c(S(=O)(=O)N(C(=O)c4cccnc4)c4ccc(OC)cc4)ccc1c23	4	1	-8	46	5	.	.	.
CCN(CC)C(=S)SSC(=S)N(CC)CC	107*	31	50*	64*	88*	99*	100*	99*
COc1cc(OC)c2c(c1)OC(=O)CC2c1ccc(C)cc1 (stereo unspecified)	-35	.	0	47	20	.	.	.
CCc1ccc(NC(=S)/N=C(\N)Nc2nc(C)c3cc(CC)ccc3n2)cc1	2	15	14	8	28	.	.	.
CCCCCCCCCCOC(=O)NC1CCS(=O)(=O)C1 (stereo unspecified)	-6	35	20	22	10	.	.	.
N#Cc1ccc(-c2ccc(OCC(=O)NCCc3ccccc3)cc2)cc1	-27	20	0	-8	-6	.	.	.
O=C(NN1C(=O)/C(=C/c2ccc(O)cc2)SC1=S)c1ccccc1O	-3	27	-1	14	8	.	.	.
O=C1ON=C(c2ccccc2)/C1=C/c1ccco1	.	10	19	41	36	.	.	.
N/C(=N\OC(=O)c1cccc(Cn2cc(C(F)(F)F)ccc2=O)c1)c1ccc(Cl)cc1	12	-12	3	51*	44*	56*	.	60*
Cc1ccc(C(=O)/C=C/c2c[nH]c3ccccc23)cc1	-29	38	36	80*	44*	23	.	44*
O=C(CCSc1ccc(Br)cc1)c1ccc(O)cc1	97*	11	17	62*	50*	49*	.	74*
O=C(Nc1cccc(O)c1)c1ccc(C(F)(F)F)cc1	-41	20	-1	0	-4	.	.	.
O=C(OC1CCCCC1=O)c1cc(S(=O)(=O)N2CCOCC2)ccc1F (stereo unspecified)	4	15	15	20	25	.	.	.
O=C(Nc1ccccc1)c1ccc(Nc2c([N+](=O)[O-])cc([N+](=O)[O-])c3ccccc23)cc1	18	8	-19	-16	18	.	.	.
Cc1c(N2C(=O)/C(=C/C3CC=CCC3)SC2=S)c(=O)n(-c2ccccc2)n1C (stereo unspecified)	.	19	40	51*	48*	35*	.	47*
Fc1nc(F)c(F)c(NCCCNc2c(F)c(F)nc(F)c2F)c1F	-5	25	55*	66*	54*	76*	45*	81*
O=C(Nc1nc2c(s1)CCc1ccccc1-2)c1ccco1	-48	-7	41*	58*	55*	49*	47*	61*
Cc1cccc(C(=O)O/N=C(\N)Cc2ccc([N+](=O)[O-])cc2)c1	2	22	87*	81*	40*	58*	91*	91*
CCCOc1ccc(C(=O)NNC(=S)NC(=O)c2ccccc2)cc1	25	13	-4	-3	-7	.	.	.
CCc1c(C)nc(Nc2nc(C)c3cc(OC)ccc3n2)[nH]c1=O	-11	11	46*	53*	42*	31*	-9	52*
Cc1ccc(/C(N)=N/OC(=O)Cc2cccc3ccccc23)cc1	-6	13	62*	50*	57*	58*	54*	46*
Cc1cccc(NC(c2ccc(C)s2)c2ccc3ccc(C)nc3c2O)n1 (stereo unspecified)	-8	4	34	57*	93*	86*	.	45*
COc1ccc(-c2cccc(C3CC=CC4C3C(=O)N(Cc3ccccc3)C4c3ccc4ccccc4c3)c2)cc1 (stereo unspecified)	.	32	35	31	29	.	.	.
COc1ccccc1/C=N\NC(=O)c1c(C)nc2ccc(Cl)cn12	18	14	4	14	8	.	.	.
Cc1ccc(-c2cc(C(=O)N3N=C(C(F)F)CC3(O)C(F)F)c3ccccc3n2)cc1C (stereo unspecified)	113*	21	27	52*	50*	17	.	5
Nc1nnc(-c2ccc(F)cc2)s1	3	7	2	13	11	.	.	.
